Among the data in PubChem BioAssay (Tox21) are outcome values, retold here.

Active and inactive are the calls of the source. The call rests on the fitted dose curve; in most records, active means well fitted curve in the direction sought with a large enough effect in the repeat runs; inconclusive means weak or mixed curves; inactive means flat fitted curve, though single readings scatter.

This test in a line: qHTS assay to test for compound auto fluorescence at 535 nm (green) in HepG2 cells (AID 720675). Particulars: green autofluorescence 485/535 nm, 1 h; series mostly up to 46 µM. The text has this:
National Center for Advancing Translational Sciences [NCATS]
NIH Chemical Genomics Center [NCGC]
U.S. Environmental Protection Agency [EPA]
National Institutes of Environmental Health Sciences [NIEHS]
National Toxicology Program [NTP]
U.S. Food and Drug Administration [FDA]
Compound auto fluorescence often interferes with screening of the compound library against various biological targets and signaling pathways. Some of these compounds may have fluorophoric properties. Such properties may interfere with the assay outputs resulting in false positives and/or negatives. To decrease such complications and ensure the compound activities are relevant in terms of biological response, the Tox21 10K compound library was screened for auto fluorescence.
From the fluorophores used as reporter signals in our screening assays, the auto fluorescence equivalencies of compounds against three fluorophores have been evaluated: Triamterene, Fluorescein and Rose Bengal sodium for blue, green and red fluorescence, respectively. The fluorescence intensities were measured using Excitation/Emission wavelengths at 405/460nm, 485/535nm and 540/590nm for blue, green and red labels, respectively. This assay includes the green fluorescence data.
Tox21 Assay Protocol Summary:
2,000 HepG2 cells in 5 uL of culture medium (MEM containing 10% FBS) per well were dispensed into black wall/clear bottom 1536-well plates using a Multidrop Combi Dispenser (ThermoFisher Scientific, Waltham, MA). The assay plates were incubated overnight at 37 C to allow cell attachment to the well bottom, followed by the transfer of 23 nL compound or DMSO vehicle by a pintool work station (Kalypsys , San Diego, CA). After the assay plates were incubated for 1 hr at 37 C and 5% CO2, fluorescence intensities in the assay plates were measured by an Envision (PerkinElmer, Shelton, CT) plate reader using three labels for measuring blue, green and red fluorescence at […] 460, 535 and 590 nm respectively.
A general note: In qHTS, concentration-response curves come from the screen itself.
`COC(=O)NN`: the molecule was classed as inactive.
Then `NS(=O)(=O)c1ccccc1Cl`, with “inactive”.
For `CC(C)OC(=O)c1ccccc1`, the result was inactive.
Consider `CC(C)CNCC(C)C`, for which the outcome was inactive.
As to `CC(C)(CC(=O)O)C(=O)O`, the outcome was inactive.
Then `NS(=O)(=O)c1cc2c(cc1Cl)NC(C1CC3C=CC1C3)NS2(=O)=O` (stereo not given), with “inactive”; and `NCCc1cnc[nH]1`, with “inactive”.
With `Cc1cccn2c(=O)c(-c3nnn[nH]3)cnc12`, the result was inactive.
Then `O=S(O)CO`, with “inactive”; and `CCO/C([O-])=N/c1c[n+](N2CCOCC2)no1`, with “inactive”; and `Cc1c(O)cccc1O`, with “inactive”.
Then `Cc1cc2c(cc1S(N)(=O)=O)S(=O)(=O)CCC2`, with “inactive”; and `NC(CSCC(=O)O)C(=O)O` (stereo not given), with “inactive”.
As for `Cc1ccc(=O)n(-c2ccccc2)c1`, the entry is “inactive”; as for `O=C(O)CNC(=O)c1ccc([N+](=O)[O-])cc1`, “inactive”.
Regarding `COC(=O)c1ccc(C)cc1C1=NC(C)(C(C)C)C(=O)N1` (stereo not given), the result was inactive.
As for `CN1CCN(c2cc3c(cc2F)c(=O)c(C(=O)O)cn3-c2ccc(F)cc2)CC1`, the entry is “inactive”; as for `CC(C)(O)C(=O)c1ccccc1`, “inactive”; as for `CC/C=C\CC/C=C/C(OCC)OCC`, “inactive”.
`O=Cc1cccc([N+](=O)[O-])c1`: the molecule was called inactive.
Then `CC1(C)C(O)C(C)(C)C1O` (stereo not given), with “inactive”; and `O=c1cc(CO)occ1O`, with “inactive”; and `CC(C)c1cc2c(cc1S(=O)(=O)O)[C@@]1(C)CCC[C@@](C)(C(=O)O)[C@@H]1CC2`, with “inactive”.
Regarding `O=C1CCCC(=O)C1`, the result was inactive.
As for `Nc1ccc(S(=O)(=O)Nc2ccnn2-c2ccccc2)cc1`, the entry is “inactive”; as for `C=C(C)C(=O)OCCCCCCCC(C)C`, “inactive”; as for `C[N+](C)(C)CC(O)CC(=O)[O-]` (stereo not given), “inactive”.
Regarding `CCCN1CCCC[C@H]1C(=O)Nc1c(C)cccc1C`, the molecule was called inactive.
As to `Cc1ccc(Cl)cc1Cl`, the call was inactive.
Then `CN(C)CCCSc1ccccc1NC(=O)/C=C/c1ccccc1`, with “inactive”; and `CC(=O)CC(C)(C)C1CCCCC1`, with “inactive”.
Then `C=C[Si](OC(=C)C)(OC(=C)C)OC(=C)C`, with “inactive”; and `OC[C@]1(O)OC[C@@H](O)[C@H](O)[C@@H]1O`, with “inactive”.
Turning to `O=C1CCCN1C1CCCCC1`, the molecule was called inactive.
As for `O=C1CC2CC1C1CCCC21` (stereo not given), the entry is “inactive”; as for `CN(C(=O)c1c(O)c2ccccc2n(C)c1=O)c1ccccc1`, “inactive”; as for `CC(=O)OC/C=C(\C)CC/C=C(\C)CCC=C(C)C`, “inactive”.
As for `C[C@@H]1CCN(C(=O)[C@H](CCCN=C(N)N)NS(=O)(=O)c2cccc3c2NC[C@H](C)C3)[C@@H](C(=O)O)C1`, the entry is “inactive”; as for `NS(=O)(=O)c1cc(C(=O)O)cc(N2CCCC2)c1Oc1ccccc1`, “inactive”; as for `COC(=O)c1c(Cl)c(Cl)c(C(=O)OC)c(Cl)c1Cl`, “inactive”.
